Values joined by “and” are separate entries in the source; they are usually repeats but may differ in a detail not shown here. Equal entries are not always repeated. Structures can show the parent of a compound that is named as a salt. ± gives the standard deviation.

In the assay the test system is THP-1. Description: THP-1 cell loss relative to DMSO control; higher = more host cell loss (toxicity); extreme values may be limits of the assay. To be noted: 10 µM; 4 days; infection: M. tuberculosis H37Rv. Here is the method: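 OICR kinase inhibitor library screened in duplicate at 10 uM against M. tuberculosis-infected THP-1 macrophages, 4 days at 37 C. THP-1 cell loss (cytotoxicity or loss of adherence) was quantified from Hoechst-stained nuclei counts by high-content imaging and normalised to the 1% DMSO control; 100 = complete loss of host cells.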
For `Nc1[nH]nc2nc3ccccc3nc12`, the THP-1 cell loss amounted to 3.97 ± 5.6%.
To `COc1cc2nccc(Oc3ccc(NC(=O)Nc4cc(C)on4)c(Cl)c3)c2cc1OC` belongs 27.4 ± 5%.
To `O=C1NCCCc2c1oc1ccc(O)cc21` belongs 6.23 ± 8.8%; to `COc1cc2ncc(-c3ccccc3)nc2cc1OC` [Tyrphostin AG-1296], 0%.
To `Cc1ccc(NC(=O)c2cccc(C(C)(C)C#N)c2)cc1Nc1ccc2ncn(C)c(=O)c2c1` belongs 100%.
In turn, `Cc1ccc2nc(NCCN)c3ncc(C)n3c2c1` showed a THP-1 cell loss of 100%.
The same measure for `Oc1ccc(Nc2nc(-c3ccc(Cl)cc3)cs2)cc1`: 100%; for `COc1cc2ncnc(Nc3ccc(F)c(Cl)c3)c2cc1OCCCN1CCOCC1` [Gefitinib]: 12.5 ± 5.5%.
`NC(=O)Nc1sc(-c2ccc(F)cc2)cc1C(N)=O` gave a THP-1 cell loss of 76.1 ± 3%.
In the case of `O=c1cc(-c2cccc3c2Sc2ccccc2S3)oc(N2CCOCC2)c1`, the THP-1 cell loss came to 26.6 ± 14%.
To `COc1cc2nccc(Oc3ccc(NC(=O)C4(C(=O)Nc5ccc(F)cc5)CC4)cc3)c2cc1OC` belongs 83.9 ± 4.8%; to `O=C(O)c1ccc2c(c1)nc(Nc1cccc(Cl)c1)c1ccncc12`, 66.8 ± 1.6%.
In turn, `CS(=O)(=O)CCNCc1ccc(-c2ccc3ncnc(Nc4ccc(OCc5cccc(F)c5)c(Cl)c4)c3c2)o1` [Lapatinib ditosylate] came in with a THP-1 cell loss of 100%.
The same measure for `Nc1ncnc2n[nH]c(Nc3ccc(F)cc3)c12`: 24% and 11%; for `COc1cc(Nc2ncc3c(n2)-c2ccc(Cl)cc2C(c2c(F)cccc2OC)=NC3)ccc1C(=O)O`: 8.63 ± 10%.
`NS(=O)(=O)c1nn2cc(-c3ccccc3)nc2s1` gave a THP-1 cell loss of 5.48 ± 7.7%.
In the case of `C/C(=N\N=C(N)N)c1ccc(NC(=O)c2cc3cccc([N+](=O)[O-])c3[nH]2)cc1`, the THP-1 cell loss was 0%.
On to `CNc1nccc(-c2cccnc2Oc2cc(C(=O)Nc3cccc(C(F)(F)F)c3)ccc2C)n1`, for which the THP-1 cell loss came to 100%.
In turn, `Cc1cc(Nc2cc(CN3CCOCC3)c3nc(C)c(Cc4ccc(Cl)cc4F)n3n2)n[nH]1` registered a THP-1 cell loss of 100%.
To `CC(C)(C)c1nc2c3cc[nH]c(=O)c3c3cc(F)ccc3c2[nH]1` [Merck-5] belongs 46.3 ± 11%; to `COc1ccc(OC)c2c(=S)c3ccccc3[nH]c12`, 9.79 ± 3.8%; to `CN(C)CCCn1cc(C2=C(c3c[nH]c4ccccc34)C(=O)NC2=O)c2ccccc21` [Bisindolylmaleimide I hydrochloride], 100%.
To `CN(C)C[C@@H]1CCn2cc(c3ccccc32)C2=C(C(=O)NC2=O)c2cn(c3ccccc23)CCO1` belongs 100%; to `Cc1ncc(-c2ccnc(Nc3ccc(S(C)(=O)=O)cc3)n2)n1C(C)C`, 100%.
To `O=C(O)c1cc(N(Cc2ccccc2O)Cc2cc(O)ccc2O)ccc1O` [Lavendustin A] belongs 4.39 ± 6.2%; to `COc1ccc(C(=O)Nc2sc3c(c2C(N)=O)CCCC3)cc1OC`, 100%; to `CC(=O)Nc1ccc([C@H](C)C(=O)Nc2ncc(C(C)C)s2)cc1`, 100%.
In turn, `Nc1nccc(Oc2ccc(NC(=O)c3c[nH]cc(-c4ccc(F)cc4)c3=O)cc2F)c1Cl` yielded a THP-1 cell loss of 48.1 ± 23%.
`COc1nccc(-c2c(-c3ccc(F)cc3)ncn2C2CCNCC2)n1` registered a THP-1 cell loss of 4.97 ± 0.45%.
`CCCCCCCC(=O)OCCOC(=O)CCCCCCC` [Dioctanoylglycol] yielded a THP-1 cell loss of 4.61 ± 6.5%.
In turn, `Nc1nc(Nc2ccc(S(N)(=O)=O)cc2)nn1C(=O)c1c(F)cccc1F` had a THP-1 cell loss of 100%.
To `NC(=O)c1sc2c([N+](=O)[O-])cc(C(F)(F)F)cc2[n+]1[O-]` [Cyclapolin 9] belongs 35.6 ± 12%.
`O=c1cc(N2CCOCC2)oc2c(-c3ccccc3)cccc12` yielded a THP-1 cell loss of 59.5 ± 13%.
In the case of `COc1cc2ncnc(Nc3ccc(O)c(Br)c3)c2cc1OC`, the THP-1 cell loss turned out to be 15.2 ± 1.4%.
The same measure for `Nc1ccc(-c2cccc3c(=O)cc(N4CCOCC4)oc23)cc1`: 39.6 ± 3.5%; for `NC(=O)c1ccc(-c2nc(-c3ccc4c(c3)OCCO4)c(-c3ccccn3)[nH]2)cc1`: 43.2 ± 50%.
To `Cn1c(=O)n(-c2ccc(C(C)(C)C#N)cc2)c2c3cc(-c4cnc5ccccc5c4)ccc3ncc21` belongs 36.6 ± 7.3%; to `O=C1C(Cl)=C(NCCN2CCOCC2)C(=O)c2ncccc21`, 93.7 ± 8.8%.
The same measure for `COc1cc2nccc(Oc3ccc(NC(=O)NC4CC4)c(Cl)c3)c2cc1C(N)=O`: 20.6 ± 14%.
Turning to `Cc1cc(I)ccc1Nc1c(C(=O)NOCC2CC2)cc(F)c(F)c1F`, the THP-1 cell loss was found to be 100%.
